The whole screen tested about 310,000 compounds, of which about 2,200 (0.71%) showed an effect of 50% or more. The effect is printed as a negative number. Many of the other results were omitted from the sample, so strong results are more common in it than they were.

The target in the assay is human ether-à-go-go-related gene (hERG) potassium channel (human, UniProt Q12809). The assay can be described thus: primary screen, population patch clamp on CHO cells stably expressing hERG; higher = less effect of the substance.
Chain of human ether-à-go-go-related gene (hERG) potassium channel (Q12809 whole entry, looked up): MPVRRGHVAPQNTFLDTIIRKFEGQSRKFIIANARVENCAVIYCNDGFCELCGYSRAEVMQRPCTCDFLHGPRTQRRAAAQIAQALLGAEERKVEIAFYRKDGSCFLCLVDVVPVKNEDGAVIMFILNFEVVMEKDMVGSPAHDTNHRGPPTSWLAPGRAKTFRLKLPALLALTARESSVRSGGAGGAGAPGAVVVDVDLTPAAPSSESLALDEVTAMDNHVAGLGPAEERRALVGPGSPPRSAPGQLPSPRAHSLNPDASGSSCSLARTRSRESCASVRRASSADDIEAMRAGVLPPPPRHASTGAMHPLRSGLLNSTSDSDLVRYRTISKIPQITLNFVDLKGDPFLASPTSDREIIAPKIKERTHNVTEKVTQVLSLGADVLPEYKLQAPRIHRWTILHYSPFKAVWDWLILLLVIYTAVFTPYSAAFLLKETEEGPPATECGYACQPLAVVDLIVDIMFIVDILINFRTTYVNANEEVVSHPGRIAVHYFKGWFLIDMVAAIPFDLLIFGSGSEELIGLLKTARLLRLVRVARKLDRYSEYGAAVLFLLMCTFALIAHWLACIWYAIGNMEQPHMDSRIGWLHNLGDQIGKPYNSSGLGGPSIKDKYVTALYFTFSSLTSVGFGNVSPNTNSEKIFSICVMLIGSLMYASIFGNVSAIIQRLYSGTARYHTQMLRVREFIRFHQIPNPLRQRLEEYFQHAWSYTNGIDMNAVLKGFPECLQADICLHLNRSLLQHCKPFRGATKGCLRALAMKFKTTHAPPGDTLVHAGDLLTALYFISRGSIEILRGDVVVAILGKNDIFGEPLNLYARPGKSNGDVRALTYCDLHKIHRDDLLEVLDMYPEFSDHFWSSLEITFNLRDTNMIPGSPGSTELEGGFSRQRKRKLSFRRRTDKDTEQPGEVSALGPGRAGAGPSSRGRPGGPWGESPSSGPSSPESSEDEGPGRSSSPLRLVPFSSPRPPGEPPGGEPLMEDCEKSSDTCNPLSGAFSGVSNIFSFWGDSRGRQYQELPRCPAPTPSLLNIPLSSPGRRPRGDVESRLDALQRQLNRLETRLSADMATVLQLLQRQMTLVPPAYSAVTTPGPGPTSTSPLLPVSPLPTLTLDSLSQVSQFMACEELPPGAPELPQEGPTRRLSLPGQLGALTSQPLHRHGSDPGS
With `Cc1cc(C(=O)NC2CC(C)(C)Cc3c2cnn3-c2cccc(F)c2)n(C)n1` (centres unmarked), the “hERG current change (%, negative = inhibition) at 1uM” value came out at 3.12%. With `O=C(NN1C(=O)c2ccccc2NC1c1ccc([N+](=O)[O-])o1)c1ccc(Br)cc1` (centres unmarked) the figure was -27.2%; with `CCOc1ccc(N2CC(C(=O)N3CCc4ccccc43)CC2=O)cc1` (centres unmarked), -8.82%; with `COC(=O)[C@@H]1[C@H]2C[C@H]3c4[nH]c5ccccc5c4CCN3C[C@@H]2CC[C@@H]1O`, -21.3%. The figure for `COc1ccccc1Nc1c2ccccc2nc2ccccc12` is -18.4%; for `COc1ccc(CCNC(=O)C2CCN(C(=O)c3ccc(OC)c(OC)c3)CC2)cc1` it is 13.3%; for `COC(=O)c1[nH]c2ccccc2c1NC(=O)CN1CCCCCC1` it is -3.6%. With `Cc1ccc(C(=O)/C=C\NCc2ccccc2)cc1` the figure was 7.27%; with `COCCn1c(SCC(=O)N2CCOCC2)nc2ccccc2c1=O`, 5.32%; with `CCN(CC)S(=O)(=O)c1ccc(C2CNC(=O)C2)cc1` (centres unmarked), -53.8%. As to `COc1cccc(C(=O)N2CCN(C3CCC(c4ccccc4)CC3)CC2)c1OC.O=C(O)C(=O)O` (centres unmarked), the “hERG current change (%, negative = inhibition) at 1uM” value is reported as 3.34%. With `O=C(NCc1cccnc1)c1cccn2c(=O)c3sccc3nc12` the figure was -16.3%; with `COc1ccc2cc(C3(C)NC(=O)N(CC(=O)Nc4c(C)n(C)n(-c5ccccc5)c4=O)C3=O)ccc2c1` (centres unmarked), 0.395%; with `COc1cc(NC(=O)CCS(=O)(=O)c2ccc3nc(C)sc3c2)cc(OC)c1OC`, 15.8%. As for `O=C(c1ccccc1Br)N1CCCC(c2nc(-c3cccs3)no2)C1` (centres unmarked), the “hERG current change (%, negative = inhibition) at 1uM” value is on record as 13.2%. With `O=[N+]([O-])c1ccc(S(=O)(=O)N(CC(O)CN2CCCCC2)c2ccccc2)cc1` (centres unmarked) the figure was -80.4%; with `CCOC(=O)c1ccc2c(c1)n(CC)c(C)[n+]2CC.[I-]`, 1.24%; with `CN(C)C1=NC[C@H](Cc2ccccc2)N1CCCCc1ccccc1`, -42.2%. With `OCCC1CN(Cc2cccn2-c2ncccn2)CCN1CCc1ccccc1` (centres unmarked) the figure was -44.6%; with `COc1ccc(C[C@H]2CN3C(=NC[C@H]3Cc3ccccc3)N2CCNC(=O)CCC2CCCCC2)cc1`, -49.2%.

On to `COCCCNC(=S)N1CCN(c2ccc([N+](=O)[O-])cc2)CC1`, for which the “hERG current change (%, negative = inhibition) at 1uM” value is -64.8%. On to `Cc1cccc(-n2c(C)nc3cc(C(=O)N4CCC5(CC4)OCCO5)ccc32)c1`, for which the “hERG current change (%, negative = inhibition) at 1uM” value is reported as -14.2%. The figure for `O=C1CC(NS(=O)(=O)c2cccnc2)CN1c1cccc(F)c1` (centres unmarked) is 10.3%; for `COC(=O)C(CCCCNC(=O)c1ccc([N+](=O)[O-])cc1)NC(=O)c1ccc([N+](=O)[O-])cc1` (centres unmarked) it is -84.2%; for `Cc1ccc(S(=O)(=O)N(C)C)cc1NC(=O)COC(=O)C1CC1` it is 17.3%. The figure for `CCC(=O)c1ccc(N2CCN(C(=O)COc3ccc(F)cc3)CC2)c(F)c1` is -71.3%; for `COc1ccc(N2CCN(CC(O)COC(C)(C)C)CC2)cc1.O=C(O)C(=O)O` (centres unmarked) it is 12.5%. With `Cc1oc(-c2ccccc2F)nc1CN1CCC(C(=O)NCc2ccco2)CC1` the figure was -9.53%; with `CCCCN1C2CCCC1CC(NC(=O)c1cccc(OC)c1)C2` (centres unmarked), -2.96%. On to `Cc1cc(NC(=O)Cn2nc([N+](=O)[O-])c(Br)c2C)no1`, for which the “hERG current change (%, negative = inhibition) at 1uM” value is listed as 15.4%. The figure for `O=C(CSc1nn(-c2ccc(F)cc2)c(=S)s1)NCC1CCCO1` (centres unmarked) is -2.14%; for `COc1ccc(C(=O)Nc2ccccc2C(=O)Nc2ccc(C(=O)O)cc2)cc1` it is 15%.

As for `CCCCCn1c(=O)[nH]c2cc(C(=O)NCCN3CCOCC3)ccc2c1=O`, the “hERG current change (%, negative = inhibition) at 1uM” value is 6.68%. The figure for `COc1ccc(CCNC(=O)CNS(=O)(=O)c2ccc(Br)s2)cc1OC` is 1.45%. Consider `O=C(CSc1nc2ccccc2c(=O)n1Cc1ccco1)N1CCN(c2ccccc2)CC1`, for which the “hERG current change (%, negative = inhibition) at 1uM” value is listed as -83.6%. For the molecule `CCOC(=O)C1(CCOc2ccccc2)CCN(Cc2cccc(F)c2)CC1`, the “hERG current change (%, negative = inhibition) at 1uM” value came to -7.5%. The figure for `Cl.OC(c1cccc(Cl)c1)(c1cccc(Cl)c1)C1CN2CCC1CC2` (centres unmarked) is -69.6%. With `N#Cc1nc(COc2cccc(Cl)c2)oc1NCc1ccncc1` the figure was -53.8%; with `CCOc1ccc(NC(=O)CN2CCN(CC(=O)Nc3cc(OC)cc(OC)c3)CC2)cc1`, -71.3%; with `CCCCS(=O)(=O)N1CCC(C(=O)Oc2ccc(Cl)cc2)CC1`, 17.9%. With `Cc1cnc(CN(C)C(=O)CC2C(=O)NCCN2Cc2cccc(F)c2F)[nH]1` (centres unmarked) the figure was 11.2%.

The values are drawn from PMC4336329 (PLoS ONE, 2015).
